This is one part of a sample in which hits are shown more often than they occur.
IDE exosite inh – exo-site inhibitors of human IDE, primary screen, biochemical, fluorescence anisotropy, probe displacement; 17,000 tested, 6.3% active; z-score at 20 µM; purified IDE, FL-6b probe fluorescence polarization; hits give low values; Insulin-degrading enzyme (Homo sapiens), P14735;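 active = z-score of -3 or lower, meaning strong loss of probe binding signal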;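 also: His-tagged human IDE residues 42-1019 made in E. coli with 30 nM FL-6b probe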
Target sequence (P14735 42-1019 limits assumed): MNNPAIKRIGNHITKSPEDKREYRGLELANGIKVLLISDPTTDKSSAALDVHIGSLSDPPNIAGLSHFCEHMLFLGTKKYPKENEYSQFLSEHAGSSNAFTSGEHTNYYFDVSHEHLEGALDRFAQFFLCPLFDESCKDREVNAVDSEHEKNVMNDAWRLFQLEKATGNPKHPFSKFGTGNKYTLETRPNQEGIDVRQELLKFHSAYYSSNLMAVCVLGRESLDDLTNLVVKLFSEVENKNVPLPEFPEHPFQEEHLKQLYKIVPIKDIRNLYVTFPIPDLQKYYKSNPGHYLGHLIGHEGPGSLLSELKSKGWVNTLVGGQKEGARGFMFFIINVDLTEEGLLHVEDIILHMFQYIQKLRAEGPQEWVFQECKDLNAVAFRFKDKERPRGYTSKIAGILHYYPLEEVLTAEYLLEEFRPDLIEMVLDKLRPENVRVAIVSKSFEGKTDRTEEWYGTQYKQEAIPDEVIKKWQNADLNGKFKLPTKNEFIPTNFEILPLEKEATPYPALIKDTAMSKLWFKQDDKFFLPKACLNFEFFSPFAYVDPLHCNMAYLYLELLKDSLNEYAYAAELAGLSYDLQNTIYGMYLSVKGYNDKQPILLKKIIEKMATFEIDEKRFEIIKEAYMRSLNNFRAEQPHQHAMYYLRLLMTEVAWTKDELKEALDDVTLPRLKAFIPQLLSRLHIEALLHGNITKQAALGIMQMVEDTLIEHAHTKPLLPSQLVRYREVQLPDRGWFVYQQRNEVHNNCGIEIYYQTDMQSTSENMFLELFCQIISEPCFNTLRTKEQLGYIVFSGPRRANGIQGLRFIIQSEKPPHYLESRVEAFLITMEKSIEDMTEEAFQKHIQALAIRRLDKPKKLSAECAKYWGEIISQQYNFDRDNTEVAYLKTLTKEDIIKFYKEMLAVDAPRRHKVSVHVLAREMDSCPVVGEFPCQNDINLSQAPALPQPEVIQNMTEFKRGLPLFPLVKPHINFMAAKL
A number is an active result; – = inactive.

SMILES	IDE exosite inh
COc1cccc(-c2ccc([C@@H]3[C@H]4CN(C(=O)c5ccncc5)CC(=O)N4[C@H]3CO)cc2)c1	-11
CCC(=O)N1CC(=O)N2[C@H](CO)[C@H](c3ccc(C#CCC(C)C)cc3)[C@H]2C1	–
COc1ccc(-c2ccc([C@H]3[C@H]4CN(C(=O)C5CCCC5)CC(=O)N4[C@H]3CO)cc2)cc1	–
C/C=C/c1ccc([C@@H]2[C@@H](CO)N3C(=O)CN(C(=O)c4ccccc4)C[C@H]23)cc1	–
COc1ccc(-c2ccccc2[C@@H]2[C@@H](C#N)N(C(=O)c3cccnc3)[C@@H]2CO)cc1	–
CCN(C[C@@H]1N[C@H](CO)[C@H]1c1ccc(-c2ccccc2)cc1)C(=O)COC	–
C[C@H]1CN([C@@H](C)CO)C(=O)c2cc(-c3ccc(F)cc3)cnc2O[C@@H]1CN(C)S(C)(=O)=O	–
COc1cccc(C#Cc2ccc([C@@H]3[C@@H](CO)N(C(=O)C4CCOCC4)[C@H]3C#N)cc2)c1	–
O=C(NC1CCCCC1)N1CC(=O)N2[C@H](C1)[C@H](c1ccc(-c3cccc(F)c3)cc1)[C@@H]2CO	-6.3
COc1ccc(NC(=O)N2CCCCN3[C@H](CO)[C@H](c4ccc(-c5ccccc5C)cc4)[C@H]3C2)cc1	-4.3
CS(=O)(=O)N1[C@H](CO)[C@@H](c2ccccc2)[C@@H]1C#N	–
O=C(NC1CCCC1)N1CCCCN2[C@H](CO)[C@@H](c3ccc(-c4cncnc4)cc3)[C@H]2C1	–
COc1cccc(-c2ccc([C@@H]3[C@H](CO)N4C(=O)CN(C(=O)c5cccnc5)C[C@@H]34)cc2)c1	–
CO[C@H]1CN(C)C(=O)c2cc(NC(=O)CC(F)(F)F)ccc2OC[C@H](C)N(CC2CC2)C[C@H]1C	–
O=C(C1CCCC1)N1CC(=O)N2[C@H](CO)[C@@H](c3ccc(C#CC4CCCC4)cc3)[C@@H]2C1	–
Cc1ccccc1-c1ccc([C@H]2[C@@H](CO)N3CCCCN(S(=O)(=O)Cc4ccccc4)C[C@H]23)cc1	–
O=C(Nc1ccccc1F)N1CCCCN2[C@H](CO)[C@@H](c3ccc(C#Cc4cccnc4)cc3)[C@H]2C1	–
CCC(=O)N1CC(=O)N2[C@@H](CO)[C@H](c3ccc(C#CC(C)C)cc3)[C@@H]2C1	–
CCC(=O)N(C[C@@H]1N[C@H](CO)[C@@H]1c1ccc(C#C[C@@H](C)O)cc1)C1CCCCC1	–
OC[C@H]1[C@H](c2ccc(-c3ccccc3)cc2)[C@H]2CN(Cc3ccccn3)CCCCN21	–
COc1cc(CN2C[C@@H]3N[C@H](C2)C3c2ccc(-c3ccc(C#N)cc3)cc2)cc(OC)c1 (stereo not given in full)	–
COc1cccc(CN2CCCCN3[C@@H](CO)[C@@H](c4ccc(-c5ccccc5OC)cc4)[C@@H]3C2)c1	–
CCCC#Cc1ccc([C@@H]2[C@H]3CN(S(=O)(=O)c4ccccc4F)CCCCN3[C@H]2CO)cc1	–
COc1ccccc1-c1ccccc1[C@H]1[C@H](C#N)N(C(=O)C2CC2)[C@H]1CO	–
CCC(=O)NC[C@@H]1[C@@H](c2ccccc2)[C@H](CO)N1C(=O)C1CCC1	–
SMILES	IDE exosite inh
CCCC(=O)Nc1ccc2c(c1)C(=O)N(C)[C@@H]1CC[C@H](CC(=O)NCc3cccc(F)c3)O[C@@H]1CO2	–
CC(=O)N1[C@@H](CO)[C@@H](c2ccc(C3=CCCC3)cc2)C12CN(C(=O)NC(C)C)C2	–
COc1ccc2c3c([nH]c2c1)[C@@H](CO)N(C(C)=O)CC31CCN(C(C)=O)CC1	–
OC[C@@H]1[C@H](c2ccc(/C=C/c3ccccc3)cc2)[C@@H]2CN(Cc3ccncc3)CCCCN12	-8.5
COc1ccccc1-c1ccc([C@H]2[C@@H](C#N)N(C(=O)CN(C)C)[C@@H]2CO)cc1	-4.2
COCC(=O)N1CCCCN2[C@H](CO)[C@@H](c3ccc(-c4cccc(C)c4)cc3)[C@@H]2C1	-5.3
C/C=C/c1ccc([C@H]2[C@H](CO)N3C(=O)CN(C(=O)c4cccc(F)c4)C[C@@H]23)cc1	–
CCCNC(=O)N1[C@H](CO)[C@H](c2ccc(/C=C/c3ccccc3)cc2)[C@@H]1C#N	–
CCC(=O)N1CC(=O)N2[C@@H](CO)[C@H](c3ccc(-c4cccnc4)cc3)[C@@H]2C1	–
CCCNC(=O)N(C)C[C@@H]1Oc2cc(C#C[C@@H](C)O)ccc2S(=O)(=O)N([C@@H](C)CO)C[C@H]1C	–
COc1ccc2c3c(n(C)c2c1)[C@@H](CO)N(C(=O)c1ccncc1)CC31CN(C(C)=O)C1	–
C[C@@H]1CN([C@H](C)CO)C(=O)c2cc(NC(=O)Nc3ccc(C(F)(F)F)cc3)ccc2O[C@@H](C)CCCCO[C@@H]1CN(C)S(=O)(=O)c1ccc(Cl)cc1	–
COc1ccc(C#Cc2ccc([C@H]3[C@H]4CN(C)CCCCN4[C@H]3CO)cc2)cc1	–
COc1ccccc1-c1ccc([C@H]2[C@@H](C#N)N(C(=O)C3CCOCC3)[C@H]2CO)cc1	-6.87
COc1cccc(-c2ccc([C@H]3[C@H](CO)N4CCCCN(C(=O)c5ccc6c(c5)OCO6)C[C@@H]34)cc2)c1	–
O=C(c1ccc(F)cc1)N1CC(=O)N2[C@@H](CO)[C@H](c3ccc(C#CC4CC4)cc3)[C@@H]2C1	–
Cc1ccccc1-c1ccc([C@H]2[C@H]3CN(C(=O)c4ccccc4)CC(=O)N3[C@H]2CO)cc1	–
COc1cccc(-c2ccc([C@H]3[C@@H](CO)N4CCCCN(C(=O)c5ccc(F)cc5)C[C@H]34)cc2)c1	-3.3
OC[C@@H]1[C@H](c2ccc(/C=C/c3ccccc3)cc2)[C@H]2CN(Cc3cncnc3)CCCCN12	-4.4
O=C(Nc1cccc(F)c1)N1CC(=O)N2[C@H](C1)[C@@H](c1ccc(-c3ccccc3F)cc1)[C@@H]2CO	–
O=C(Cc1cccnc1)N1CC(=O)N2[C@H](C1)[C@@H](c1ccc(C#CC3CC3)cc1)[C@@H]2CO	–
O=C(Nc1ccc(F)cc1)N1CC(=O)N2[C@@H](CO)[C@@H](c3ccc(-c4ccccc4)cc3)[C@@H]2C1	–
CN(C)C(=O)c1cccc(-c2ccc([C@H]3[C@H]4CN(S(C)(=O)=O)CCCCN4[C@H]3CO)cc2)c1	–
CN(C)CC#Cc1ccc([C@H]2[C@H]3CN(C(=O)CN(C)C)CCCCN3[C@H]2CO)cc1	–
N#C[C@@H]1[C@H](c2ccc(-c3ccccc3F)cc2)[C@@H](CO)N1C(=O)C1CC1	–
SMILES	IDE exosite inh
COc1ccccc1CN1C[C@@H]2N[C@H](C1)C2c1ccc(-c2ccc(C#N)cc2)cc1 (stereo not given in full)	–
CC(=O)NC[C@H]1[C@@H](c2ccc(C3=CCCC3)cc2)[C@@H](CO)N1C(=O)C1CCC1	–
O=C1CN(Cc2ccccc2)C[C@H]2[C@@H](c3ccc(Br)cc3)[C@@H](CO)N12	–
Cc1ccccc1-c1ccc([C@H]2[C@H](CO)N3C(=O)CN(C(=O)c4ccncc4)C[C@@H]23)cc1	-7.4
C/C=C/c1ccc([C@@H]2[C@@H](CO)N(Cc3cccc(F)c3)C23CN(C(C)=O)C3)cc1	–
CS(=O)(=O)N1CCCCN2[C@@H](CO)[C@H](c3ccc(C4=CCCC4)cc3)[C@@H]2C1	–

High-throughput results deposited in PubChem by Broad Institute.
